A selection: hits, their analogues and other compounds. The true share with any hit is near 21%.
Cycloheximide cs = affects cycloheximide protein synthesis inhibition readout, counter-screen; cell reporter, cycloheximide protein synthesis inhibition counterscreen; max response, %; hit rate 12% among 300,000; in the data active = max response mostly above about 13%, no sharp cut-off; inactive = mostly below about 14%; note: read at 38.3 µM for the half of the compounds with a filed dose; 0% is about no effect
NS1 inh = blocks influenza NS1 protein function; Potency, µM (series often up to 46.1 µM), without a hit: at the top dose activity, positive = more growth; hit rate 0.4% among 270,000; calls by dose curve; note: potency is the fitted concentration of half-maximal effect; actives are rising curves; nearly all actives have a fitted effect of over 50% in size
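OD600 was taken as the measure of yeast growth restored by compound in an NS1-expressing S. cerevisiae strain. Cells had been washed out of glucose medium and diluted 1:100 into galactose -URA medium, pH 6.0.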
Pf growth 48h = inhibits P. falciparum growth in the first generation, 48 h; Potency, µM (top dose mostly 28.7 µM), inactives show at the top dose activity change, negative = inhibition, actives largely listed as inhibitors; AID 504832; P. falciparum luciferase growth in erythrocytes, 48 h; hit rate 5.9% among 310,000; note: potency is the fitted concentration of half-maximal effect; % is set by controls: 0 for no effect and ±100 for the full control effect
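Parasite viability was followed by luminescence of a genomically integrated firefly luciferase. Cultures held 0.1% parasitemia at 2% hematocrit (final), incubated under 5% CO2 at 37 C.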
Shiga toxin inh = blocks Shiga toxin action in Vero cells | Vero cells, Shiga toxin protein synthesis inhibition reporter | inhibition, % at 38.7 µM | hit rate 9.2% among 290,000 | AID 2315; in the data active = inhibition mostly above about 28%, no sharp cut-off; inactive = mostly below about 43%; note: 0% is about no effect
Pf growth 96h = P. falciparum growth inhibition at 96 hour, primary screen for plastid delayed-death inhibitors. AID 504834. Potency, µM (top dose mostly 28.7 µM), for inactives: at the highest dose activity change, negative = inhibition, hits mostly inhibitors. P. falciparum luciferase reporter growth, 96 h. hit rate 6.9% among 320,000; note: potency is the fitted concentration of half-maximal effect; % is set by controls: 0 for no effect and ±100 for the full control effect
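96 h incubation, 37 C, 5% CO2, of luciferase-reporter P. falciparum-infected RBCs (2% hematocrit, 0.05% parasitemia final) with test compounds; endpoint luminescence.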
Active calls of the source: *; i = inactive; ? = inconclusive; nt = not tested or not shown; + = active, no number; [ ] = another dose, or the depositor's remark. Unless noted, calls come from the whole dose curve; as a rule, active = well fitted inhibition curve with a large enough effect; inconclusive = small, poorly fitted or top-dose-only effect, or another doubt; inactive = no such curve, though single readings can be large or run the other way.

SMILES	Cycloheximide cs	NS1 inh	Pf growth 48h	Shiga toxin inh	Pf growth 96h
CN(N=Nc1ccc([N+](=O)[O-])cc1)c1ccccc1	68*	-1%	91%	54*	161%
Cc1cccc(Nc2n[nH]c(C)c2[N+](=O)[O-])c1	63*	-4%	132%	107*	3%
CC12CC3CC(C)(C1)CC(C(=O)NC1=NCCS1)(C3)C2	-1	-239%	nt	8	12µM*
CC(C)N1C(=O)C2C(c3ccccc3O)NC(C)(C(=O)O)C2C1=O (stereo unspecified)	-6	0%	nt	-7	58%
CCc1nnc(NC(=O)CCC(=O)NC2CC2)s1	9	-3%	0%	8	-4%
C[C@]1(C(=O)O)Cc2oncc2C[C@@H]1C(=O)O	-2	20%	4%	11	29%
OC1(c2ccc(F)cc2)CSC(=Nc2cccnc2)N1Cc1ccco1 (stereo unspecified)	2	-35%	5.9µM*	-4	2.3µM*
O=C(CCc1nnc(Cc2cccc(C(F)(F)F)c2)o1)NC1CC1	2	4%	3%	15	?
CCC(=O)N1CCN(c2ccccc2NC(=O)COc2ccc(C(C)C)cc2)CC1	-3	-31%	10µM*	-5	?
COc1ccccc1NS(=O)(=O)c1cccc(NC(=O)Nc2ccc(Cl)cc2)c1	1	5%	?	22	10µM*
COC(=O)c1cc(NC(=O)CSC2=NCCS2)cc(C(=O)OC)c1	-4	4%	-25%	18	-9%
CC1Oc2ccccc2N(CC(=O)N2CCc3ccccc32)C1=O (stereo unspecified)	-3	-5%	-3%	-8	-17%
CN(C)C(=O)c1cc(C(=O)c2ccccc2)c[nH]1	18*	0%	4%[0.00184 µM]	24	41%
O=C(CNC(=O)c1ccco1)Nc1ccc(N2CCCCCC2)cc1	nt	nt	12%	nt	57%
O=C(O)c1ccc(N/N=C/c2ccc(OC(=O)c3cccc(Cl)c3)cc2)cc1	37*	-2%	-7%	75*	241%
COCCN(C(=O)CNC(=O)c1ccco1)C(C(=O)NC1CCCC1)c1ccc(F)cc1 (stereo unspecified)	-6	2%	35%	-9	-28%
CCOc1cc(C(=O)Nc2ccc(S(=O)(=O)NC3=NCCCCC3)cc2)cc(OCC)c1OCC	-3	nt	?	-10	?
O=C1c2ccccc2C(=O)N1CC1c2ccccc2CCN1C(=O)C1CCCCC1 (stereo unspecified)	2	1%	nt	2	12µM*
O=C(C1CC1)N1CCC(c2nc(-c3ccc(S(=O)(=O)N4CCCC4)cc3)no2)CC1	-3	-2%	nt	-18	?
Cn1nc(-c2ccc(OCC(=O)NCC3CCCO3)cc2)c2ccccc2c1=O (stereo unspecified)	-1	-13%	-30%	-10	?
Cc1ccc(Nc2c([N+](=O)[O-])c(=O)n(C)c3ccccc23)cc1	-2	-5%	-19%	-3	1.7µM*
O=C(NCc1ccc(F)cc1)c1cc2ccccc2o1	14*	-11%	-1%	32	-10%
Cc1cccc(-n2nnc(C(=O)Nc3ccc(F)cc3)c2N)c1	51*	-9%	146%	79*	10%
CN(C)CCCN=Cc1c(-c2ccccc2)[nH]n(-c2nc3ccccc3s2)c1=O	-2	8%	13%	37	?
C1=C[C@@H]2CCN(Cc3ccccc3)Cc3cccc(c32)C1	nt	nt	8.3µM*	nt	7.4µM*
SMILES	Cycloheximide cs	NS1 inh	Pf growth 48h	Shiga toxin inh	Pf growth 96h
COc1ccccc1NC(=O)c1cc2c(s1)-c1ccccc1S(=O)(=O)C2	-1	-2%	4%	-6	19%
CCN1c2ccccc2-c2nc3ccccc3n2C1c1cccnc1 (stereo unspecified)	0	-108%	9.3µM*	19	-2%[5.75 µM]
CCN(CC)c1ccc(NC(=O)c2cccc(F)c2)c(C)c1	14	-2%	7%	6	52%
Cc1cccc(C(=O)NCC(=O)N2CCOCC2)c1	23*	10%	-10%	8	14%
CCc1ccc(OCC(=O)NC2CC(C)(C)NC(C)(C)C2)cc1	-2	0%	?	-1	6.6µM*
CCOC(=O)c1cc(C)n(CCCN2CCOCC2)c1C	2	7%	-10%	-8	-12%
Cc1ccc(C(=O)N2CCN(C)CC2)cc1S(=O)(=O)N1CCCCC1	-3	-1%	-12%	-10	?
O=C(COC(=O)CSc1ccc([N+](=O)[O-])cc1)NCCCc1ccccc1	-3	-27%	10%	16	24%
Cn1c(-c2ccc3nc(N)sc3c2)nc2cc(N)ccc21	21*	2%	nt	6	nt
O=C(CNC(=O)c1ccco1)NCC(=O)OCc1cccc(C(=O)Oc2ccccc2)c1	13*	-2%	31%	42*	nt
COc1ccc(N2CCN(CCCNC(=O)C(=O)c3c(C)[nH]c4ccccc34)CC2)cc1	10	3%	5.2µM*	0	?
Nc1c(-c2ccccc2)cnn1C1CCS(=O)(=O)C1 (stereo unspecified)	13	-1%	nt	2	-35%
COc1ccc(NC(=O)C2CCCC2)cn1	-1	nt	14%	4	39%
COc1ccc(C(=O)Nc2ccc(-c3ccc(NC(=O)c4ccc(OC)cc4)c(OC)c3)cc2OC)cc1	2	17%	-5%	-10	31%
O=C(O)CSc1nc(C(F)(F)F)cc(=O)n1-c1ccccc1	2	-4%	37%	-6	12%
Fc1ccccc1N1CCN(CCCc2ccccc2)CC1	-3	1%	0%	12	12µM*
CCn1nc2cc(C(=O)NCC34CC5CC(CC(C5)C3)C4)ccc2c1OC	5	-6%	12µM*	-7	23%
CCCCCC[n+]1c(-c2ccccc2)csc1Nc1ccccc1	-7	-32%	3.3µM*	-6	?
Cc1ccc(OCCN(C)C(=O)c2cc(COc3ccc(F)cc3F)on2)cc1	13*	0%	0%	33	23%
Cc1ccc(O)c(NC(=O)CCC2CCCCC2)c1	34*	-37%	?	138*	13µM*
ClCc1nnc(-c2cc3c(s2)CCCC3)o1	50*	nt	?	67*	10µM*
Cc1occc1-c1nnc(SCC(=O)N2CCc3ccccc32)o1	1	-6%	-16%	42	5.2µM*
CCN(CC)CCOc1ccc2c(c1)C(=O)c1cc(OCCN(CC)CC)ccc1-2	nt	nt	4.3µM*	nt	6µM*
COc1ccc(OC)c(/C=C/C(=O)Nc2cccc(S(=O)(=O)NC3=NCCCCC3)c2)c1	nt	nt	10µM*	nt	?
CCOc1cc(C)nc(NCCc2ccc(OC)c(OC)c2)n1	-2	-11%	-28%	-3	?
SMILES	Cycloheximide cs	NS1 inh	Pf growth 48h	Shiga toxin inh	Pf growth 96h
O=C(Nc1ccc2c(c1)OCCO2)C1CCCN1C(=O)Nc1ccccc1 (stereo unspecified)	-10	-2%	5%	-11	30%
CCN(C(=O)COC(=O)c1cccnc1Nc1cccc(C(F)(F)F)c1)C1CCS(=O)(=O)C1 (stereo unspecified)	42*	-5%	64%	51*	47%
COc1ccc(N2CCN(C(=O)c3ccc4c(c3)CC(c3ccccc3)OC4=O)CC2)cc1 (stereo unspecified)	nt	nt	?	nt	0%
CCN1CCN(c2nc3ccccc3s2)CC1	33*	-7%	105%	77*	i
CCCC(=O)Nc1ccc2oc(-c3cccnc3)nc2c1	25*	-7%	31%	54*	nt
CC(C)c1cc(C(=O)Nc2ccc3c(c2)OCO3)no1	30*	-17%	21%	55*	?
CC1CCc2c(sc(NC(=O)COC(=O)C3CCCO3)c2C#N)C1 (stereo unspecified)	20	-20%	73%	18	120%

Bioassay records: PubChem, National Center for Advancing Translational Sciences (NCATS)
